# Screening data: PubChem BioAssay, National Center for Advancing Translational Sciences (NCATS)
# HPGD inh = inhibitors of human 15-hydroxyprostaglandin dehydrogenase (HPGD). P15428. purified HPGD, NADH fluorescence kinetic, PGE2 substrate. Potency, µM, inactives show at the top dose activity change, negative = inhibition, most hits filed as inhibitors. actives 4.3% (n = 150,000). AID 894; further: potency means the concentration at half of the fitted maximal effect
# Target sequence (P15428 whole entry, looked up): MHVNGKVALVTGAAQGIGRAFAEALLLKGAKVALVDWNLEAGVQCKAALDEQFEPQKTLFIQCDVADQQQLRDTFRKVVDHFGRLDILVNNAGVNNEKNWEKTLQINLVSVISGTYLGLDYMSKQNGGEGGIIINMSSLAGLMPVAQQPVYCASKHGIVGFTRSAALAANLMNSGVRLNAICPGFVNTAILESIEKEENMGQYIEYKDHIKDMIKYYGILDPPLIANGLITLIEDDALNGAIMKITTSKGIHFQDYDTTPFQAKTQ
#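 20 nM HPGD preincubated 15 min at room temperature with compound in 50 mM Tris-HCl pH 8, 0.01% Tween 20. Started with 1 mM NAD+ and 30 uM prostaglandin E2; NADH fluorescence (360/450 nm) read 5 times over 30-s intervals, last minus first.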
# IMPase Li cell = cell-permeable IMPase inhibitors with lithium potentiation; CHO-M1 cells, IP1 TR-FRET (IP-One), carbachol + lithium; Potency, µM (titrated, usually from 59.4 µM), inactives show top-dose activity, negative = IMPase inhibition, usual class: inhibitors; actives 0.35% (n = 210,000); AID 1457; active means well fitted inhibition curve with a large enough effect; inconclusive means small, poorly fitted or top-dose-only effect; inactive means no such curve, though single readings can be large or run the other way;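 further: IP1 builds up when IMPase is blocked and the TR-FRET signal falls; potency means the concentration at half of the fitted maximal effect; plate controls were basal vehicle for no effect and high inhibitor control for full effect; nearly all actives have a fitted effect of over 50% in size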
#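 Readout is a homogeneous TR-FRET IP1 immunoassay (Ex 320, Em 665 and 620), where raised cytosolic IP1 lowers signal. Cells were CHO-M1 treated 30 min at 37C with test compounds plus a little lithium; AC50 values came from Hill-equation fitting.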
# PNC assembly inh = blocks assembly of the perinucleolar compartment | actives 3.1% (n = 140,000) | activity change (PNC), negative = inhibition, % at 10 µM | AID 2417 | PC3M PTB-GFP, PNC prevalence imaging, 16 h; active compounds read low;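 active means readout at or below -70, meaning at least 70% loss of cells showing the perinucleolar compartment, a nuclear body marking cancer cells; inconclusive means readout between -30 and a set limit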;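 further: plate controls were DMSO wells for no effect and camptothecin positive control wells for full effect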
#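 Read-out is percentage of cells bearing a perinucleolar compartment, from automated 20x imaging of fixed, Hoechst-stained PC3M PTB-GFP cells. Cells were seeded 4 h, then exposed 16 h to compound (23 nl of library stock) in duplicate plates.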
# ALDH1A1 block = inhibitors of human aldehyde dehydrogenase 1A1. P00352. Purified ALDH1A1, NADH fluorescence, propionaldehyde substrate. Potency, µM (titrated, usually from 75.3 µM), inactives show at the highest dose activity, negative = inhibition, hits mostly inhibitors. actives 7.3% (n = 220,000);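 further: potency means the concentration at half of the fitted maximal effect; plate controls were no enzyme wells and a reference inhibitor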
# IMPase inh = membrane-permeable compound that blocks inositol monophosphatase; CHO-M1 cells, IP1 accumulation, HTRF TR-FRET ratio; inhibition (IP1 accumulation), % at 46.1 µM; 120,000 tested, under 10 active; AID 901; active means well fitted curve in the direction sought with a large enough effect in the signal ratio, not every such curve was filed as active; inconclusive means small, poorly fitted or top-dose-only effect, or a change in a side signal; inactive means no such curve, though single readings can be large or run the other way; the % refers to the signal ratio;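 further: cells stimulated with carbachol in lithium chloride buffer; plate controls were DMSO basal wells for no effect and reference inhibitor wells for full effect; higher means more IMPase inhibition seen as more IP1 and lower FRET ratio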
# Target sequence (P97697 whole entry, looked up): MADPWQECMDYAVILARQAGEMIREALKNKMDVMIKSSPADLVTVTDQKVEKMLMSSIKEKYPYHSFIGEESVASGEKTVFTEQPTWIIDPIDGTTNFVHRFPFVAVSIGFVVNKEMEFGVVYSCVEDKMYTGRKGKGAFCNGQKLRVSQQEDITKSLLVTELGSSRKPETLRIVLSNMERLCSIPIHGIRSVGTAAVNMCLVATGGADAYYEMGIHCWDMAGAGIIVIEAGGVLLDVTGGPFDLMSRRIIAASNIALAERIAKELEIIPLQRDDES
#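 The IP-One HTRF competitive assay in carbachol-stimulated CHO-M1 cells quantifies cellular IP1. Compounds spanned up to 46 uM final, and activity is expressed as AC50 from concentration-response fits of the ratio and donor data.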
# * = called active by the depositor; ? = inconclusive; / = no result shown; [ ] = remark or other dose. The list is not random: actives were taken first. Their share in the collection is about 11%. Unless noted, the call rests on the fitted dose curve; in most records, active means well fitted inhibition curve with a large enough effect (not every such curve was filed as active); inconclusive means small, poorly fitted or top-dose-only effect, or another doubt; inactive means no such curve, though single readings can be large or run the other way. Unless noted, on the % scale 0 is the no-effect control and ±100 the full control effect.
SMILES,HPGD inh,IMPase Li cell,PNC assembly inh,ALDH1A1 block,IMPase inh
O=C(Nc1ccccc1Cl)C1CC(=O)n2c(nc3ccccc32)N1 (centres undefined),/,6%,/,10%,/
Cc1ccc(-c2nn(C)c(=O)c3ccccc23)cc1CNC(=O)c1ccco1,3.5µM*,-6%[38.3 µM],-26,2%,5
Cc1cccc(N2C(=O)CC(N3CCN(Cc4ccc5c(c4)OCO5)CC3)C2=O)c1 (centres undefined),-1%,5%[38.3 µM],?,22µM*,10
CC1=CC(C)(C)NC(=S)N1c1cccc2ccccc12,1%,-3%,0,22µM*,?
CC(=O)C1=C(C)NC(SCC(N)=O)=C(C#N)C1c1cccnc1 (centres undefined),-6%,-6%[38.3 µM],-29,?,-4
COc1ccc(S(=O)(=O)Nc2ccc(N3CCOCC3)cc2)cc1[N+](=O)[O-],/,2%,/,13µM*,/
Clc1ccc(C2=NNC(=NCc3ccccc3)SC2)cc1,/,-4%,/,10µM*,/
O=C(CC(Nc1cccc(Cl)c1Cl)C(=O)OCC(=O)c1cccs1)c1ccccc1 (centres undefined),-7%,8%,-20,?,-5
COc1cccc(-c2nnc3sc(C4CCCCC4)nn23)c1,-28%,22%[38.3 µM],22,?,-3
Cc1cc(NC(=O)c2cnn3c(C(F)F)cc(C4CC4)nc23)no1,-15%,3%[38.3 µM],-23,5µM*,7
O=C(COC(=O)Cc1ccsc1)Nc1ccc(S(=O)(=O)N2CCOCC2)cc1,/,/,?,-9%,-4
CCCN1C/C(=C/c2cccc([N+](=O)[O-])c2)C(=O)/C(=C/c2cccc([N+](=O)[O-])c2)C1,-14%,-23%[38.3 µM],13,20µM*,10
CCN(CC)c1ccc(C2C(C(=O)OC(C)C)C(=O)CC(C)(O)C2C(=O)OC(C)C)cc1 (centres undefined),-5%,16%[38.3 µM],-113*,-1%,2
Cc1cc(C)c2nc(N3CCC(C(=O)N4CCCC4)CC3)sc2c1,13µM*,21%[38.3 µM],20,-12%,2
O=C(O)C1C2C=CC(O2)C1C(=O)NCc1ccccc1Br (centres undefined),-8%,31%[38.3 µM],15,14µM*,5
COc1ccc(N(C)C(=S)Nc2ccc3nc(C)c(C)nc3c2)cc1,-10%,1%,15,10µM*,-14
Cc1cccc(C)c1NC(=S)NNc1ncc(C(F)(F)F)cc1Cl,-5%,23%[38.3 µM],20,?,-6
CC(=O)Nc1ccc(S(=O)(=O)N2CCN(S(=O)(=O)N3CCCCC3)CC2)cc1,/,-5%,/,10%,/
O=C(Cc1n[nH]c(=O)c2ccccc12)Nc1ccc(-c2nnc3n2CCCCC3)cc1,10µM*,23%[38.3 µM],45,16µM*,6
CC(C)NC(=O)CCNC(=O)c1ccc(F)cc1,-6%,10%[38.3 µM],9,2.8µM*,8
CC(C)C1Cc2c(C#N)c(N)sc(=S)c2CO1 (centres undefined),-10%,-20%[38.3 µM],-11,?,?
CCCCN1C(=O)c2ccc(C(=O)Nc3ccccc3N3CCOCC3)cc2C1=O,/,4%,/,0.89µM*,/
Cc1ccc(NC(=O)COc2ccccc2C(=O)Nc2ccccc2)cc1Cl,-18%,10%,-10,?,/
C/C(=N/NC(=O)CSc1nc2ccccc2s1)c1ccncc1,/,/,/,20µM*,/
Cc1cc2ncc(-c3ccc(Cl)cc3)c(N)n2n1,?,28%[38.3 µM],-108*,5%,11
SMILES,HPGD inh,IMPase Li cell,PNC assembly inh,ALDH1A1 block,IMPase inh
Fc1ccc(N=C2NN=C(c3cc(F)ccc3F)CS2)cc1,-21%,3%,18,?,8
COc1cc(Cl)c(C)cc1NC(=O)CSc1cc(Cl)ccc1Cl,-9%,16%,-119*,-5%,1
COC(=O)/C=C1\S/C(=N/NC(=O)c2ccccc2)NC1=O,-27%,45%[38.3 µM],-18,?,4
O=C(Cc1ccccc1)NC(NC(=S)Nc1cc(Cl)ccc1Cl)C(Cl)(Cl)Cl (centres undefined),-16%,8%[38.3 µM],-1,?,1
COc1ccc(NC(=O)CSc2nc(-c3cccs3)cc(C(F)(F)F)n2)c(OC)c1,/,/,/,/,2
COc1ccc(/C=C2\SC(=S)N(N3C(=O)CCC3=O)C2=O)cc1O,/,11%,/,?,/
COc1ccc(OC2C=CC(C#Cc3ccc(C(C)(C)C)cc3)OC2CO)cc1 (centres undefined),/,/,/,-11%[13.5 µM],/
O=c1oc2cc(O)ccc2c2ccccc12,-5%,13µM*,-15,-1%,?
